# SRC1 inh – inhibits human SRC1 coactivator. Q15788. HEK293 GAL4-SRC1 luciferase reporter, luminescence. inhibition, % at 3.6 µM. 360,000 tested, 0.12% active. AID 588354;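 active = inhibition above the campaign mean plus 3 SD, with each screening campaign given its own cutoff, cut at about 60% in these data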;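 note: 0% = DMSO treated cells and 100% = gossypol at 36 µM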
# SRC2 inh – human SRC2 (NCOA2) inhibition; Q15596; HEK293 GAL4-SRC2 luciferase reporter, luminescence; inhibition, % at 9 µM; 370,000 tested, 0.17% active; AID 651957;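 active = inhibition above the mean inhibition of all tested compounds plus 3 SD, set per campaign, cut at about 52% in these data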;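 note: 0% = DMSO treated cells and 100% = cells given Gossypol at 36 µM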
# Target sequence (Q15596 whole entry, looked up, the tested form may be a part): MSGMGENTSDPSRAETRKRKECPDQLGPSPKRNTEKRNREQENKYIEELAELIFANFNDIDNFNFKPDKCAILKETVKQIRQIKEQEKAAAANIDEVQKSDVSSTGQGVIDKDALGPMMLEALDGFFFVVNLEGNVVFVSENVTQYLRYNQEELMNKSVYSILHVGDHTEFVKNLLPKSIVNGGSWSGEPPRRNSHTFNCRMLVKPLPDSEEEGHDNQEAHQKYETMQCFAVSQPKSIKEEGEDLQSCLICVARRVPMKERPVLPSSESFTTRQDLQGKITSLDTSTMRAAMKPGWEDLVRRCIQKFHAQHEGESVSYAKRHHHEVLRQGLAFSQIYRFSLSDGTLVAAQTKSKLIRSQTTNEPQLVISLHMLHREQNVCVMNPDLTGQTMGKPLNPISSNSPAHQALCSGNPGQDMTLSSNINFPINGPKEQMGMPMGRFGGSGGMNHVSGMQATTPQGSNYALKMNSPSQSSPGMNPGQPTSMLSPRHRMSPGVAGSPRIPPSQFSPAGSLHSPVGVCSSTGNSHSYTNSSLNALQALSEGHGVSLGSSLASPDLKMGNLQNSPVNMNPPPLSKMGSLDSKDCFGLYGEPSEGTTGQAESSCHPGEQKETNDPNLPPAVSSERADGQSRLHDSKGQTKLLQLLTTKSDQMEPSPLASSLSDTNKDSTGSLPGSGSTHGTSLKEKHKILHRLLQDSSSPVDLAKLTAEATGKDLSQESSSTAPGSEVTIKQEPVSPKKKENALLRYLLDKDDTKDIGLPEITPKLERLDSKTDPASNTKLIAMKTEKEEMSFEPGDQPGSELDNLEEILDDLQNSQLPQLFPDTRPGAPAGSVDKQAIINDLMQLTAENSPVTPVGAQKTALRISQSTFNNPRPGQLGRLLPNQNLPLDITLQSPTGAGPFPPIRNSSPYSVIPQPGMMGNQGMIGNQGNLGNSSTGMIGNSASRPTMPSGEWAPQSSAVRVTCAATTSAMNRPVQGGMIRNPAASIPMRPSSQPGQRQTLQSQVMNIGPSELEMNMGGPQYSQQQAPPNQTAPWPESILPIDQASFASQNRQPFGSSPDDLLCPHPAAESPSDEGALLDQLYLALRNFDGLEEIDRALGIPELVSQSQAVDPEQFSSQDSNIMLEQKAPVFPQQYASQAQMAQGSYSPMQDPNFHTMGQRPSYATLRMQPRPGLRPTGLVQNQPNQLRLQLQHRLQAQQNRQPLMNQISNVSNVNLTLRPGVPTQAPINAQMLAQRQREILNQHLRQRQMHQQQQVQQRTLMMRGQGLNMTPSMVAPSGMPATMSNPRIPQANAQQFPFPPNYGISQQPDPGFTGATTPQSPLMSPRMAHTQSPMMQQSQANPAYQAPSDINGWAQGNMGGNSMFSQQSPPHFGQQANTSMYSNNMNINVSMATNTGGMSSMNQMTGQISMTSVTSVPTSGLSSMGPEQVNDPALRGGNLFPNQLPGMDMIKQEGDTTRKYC
# NR5A2 inv ag – inverse agonists of human LRH-1 (NR5A2); 360,000 tested, 0.13% active; HEK293T StAR-luciferase reporter, LRH-1 transfected, 24 h; inhibition, % at 3.6 µM;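 active = inhibition above the mean inhibition of all tested compounds plus 3 SD, cut at about 73% in these data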;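 note: 0% = DMSO wells and 100% = reporter-only cells lacking LRH-1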
# GalR3 antag – blocks the human galanin receptor 3 | O60755 | HEK293 GalR3-CNG cAMP membrane potential fluorescence; galR3 body fused to GalR1 C-terminus | inhibition, % at 3 µM | 360,000 tested, 0.44% active;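 active = inhibition above the screen-wide average plus 3 SD, cut at about 13% in these data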;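 note: forskolin and galanin both at EC90 stimulate the cells; cAMP rise reported by CNG channel membrane potential dye signal; 0% = forskolin plus galanin with DMSO and 100% = forskolin alone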
# NCOA3 inh – inhibitors of human steroid receptor coactivator 3 (SRC3) | Q9Y6Q9 | HEK293 GAL4-SRC3 luciferase reporter, luminescence | inhibition, % at 3.6 µM | 360,000 tested, 0.17% active | AID 588352;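 active = inhibition above a per-campaign cutoff, the mean of all compounds plus 3 SD, cut at about 60% in these data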;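 note: 0% = DMSO-treated cells and 100% = gossypol-treated cells at 36 µM; higher means less SRC3-driven luciferase light from the GAL4 reporter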
# COUP-TFII inh – NR2F2 (human) inhibition, primary screen; AID 686940; 370,000 tested, 0.7% active; inhibition, % at 8.6 µM; HEK293T NGFI-A luciferase reporter, luminescence; P24468;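 active = inhibition above a per-plate cutoff, mean inhibition of test wells between control levels plus 3 SD, cut at about 38% in these data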;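 note: cells cotransfected with COUP-TFII expression vector driving the NGFI-A reporter; 0% = median of COUP-TF2 test wells and 100% = reporter-only cells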
# GalR3 antag conf – GalR3 (human) antagonism, confirmation; shares compounds with GalR3 antag; 1,600 tested, 59% active; HEK293 GalR3 CNG cAMP biosensor, membrane potential fluorescence; galR3 fused to GalR1 carboxy tail; challenged with forskolin and galanin at EC90; inhibition, % at 3 µM;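 active = inhibition above the primary screen's cutoff, the mean inhibition of all screened compounds plus 3 SD, cut at about 13% in these data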;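 note: 0% = forskolin plus galanin and 100% = forskolin alone with DMSO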
# CNG parental – acts as nonspecific agonist in parental HEK-CNG cells; HEK293-CNG parental cells, cAMP membrane potential fluorescence; normalised: DMSO wells 0%, forskolin wells 100%; 1,600 tested, 10% active; activation, % at 3 µM; shares compounds with GalR3 antag; in the data active = activation above about 1.3%
# * = called active by the depositor; · = no result given. The list is not random: actives were taken first. Their share in the collection is about 1.1%.
SMILES,SRC1 inh,SRC2 inh,NR5A2 inv ag,GalR3 antag,NCOA3 inh,COUP-TFII inh,GalR3 antag conf,CNG parental
FC(F)(F)c1ccccc1NC(=S)OC1CCC12CCC(c1ccccc1)CC2 (stereo not drawn),·,14,·,·,·,14,·,·
Cc1ccc(/C=C/C(=O)Nc2ccc(S(=O)(=O)Nc3ncccn3)cc2)cc1,3,-12,-22,13*,-16,6,6,0
Cc1cc(C)cc(C(=O)OCCN(C)C2CN(Cc3cn(Cc4ccccc4F)nn3)S(=O)(=O)C2)c1 (stereo not drawn),·,-6,·,·,·,-6,·,·
COc1ccc(-n2c(SCc3ccc([N+](=O)[O-])cc3)nnc2-c2ccccc2)cc1,-4,-3,11,57*,17,11,64*,0
NNC(=O)c1cc2c(N3CCC(Cc4ccccc4)CC3)ncnc2s1,1,-8,18,29*,10,12,21*,1
C[C@H]1[C@@H](NC(=O)Cc2ccsc2)CC[C@@]23CCCN2C(=O)CCC[C@@H]13,·,·,·,·,·,8,·,·
O=c1c(Cl)c(NCCCO)cnn1-c1nc2ccccc2[nH]1,-109,-126,-99,15*,-119,-37,4,0
Cn1c(=O)[nH]c2c(Cl)nccc21,9,1,15,16*,20,8,7,0
CCNC(=O)NC(=O)C(C)OC(=O)[C@H](C)NS(=O)(=O)c1c(C)c(C)cc(C)c1C (stereo partly drawn),12,11,2,39*,-3,4,-2,0
CCOC(=O)C1(CCOc2ccccc2)CCN(Cc2ccc(OC)c(O)c2)CC1,-16,-12,10,4,4,-2,·,·
CCCCNS(=O)(=O)/C=C/c1ccc(F)cc1CNC(=O)OC(C)(C)C,·,-3,·,·,·,20,·,·
COc1ccc(C(=O)OCCN(C)C2CN(Cc3cn(Cc4cccc(F)c4)nn3)S(=O)(=O)C2)cc1OC (stereo not drawn),·,-18,·,·,·,-11,·,·
O=C(c1cc(COc2ccc3ncccc3c2)on1)N1CCC(O)CC1,-15,-22,-7,-3,-19,24,·,·
O=C(Nc1cccc(S(=O)(=O)N2CCCC2)c1)c1ccco1,10,-2,9,-1,-11,-21,·,·
Cc1nc2ccc(C(=O)N3CCN(C(=O)C(Cl)Cl)CC3)cc2n1C1CCCC1,·,-17,·,·,·,3,·,·
CNC(=O)[C@H]1O[C@@H](n2cnc3c(NCc4cccc(I)c4)nc(Cl)nc32)[C@H](O)[C@@H]1O,-33,-37,-12,51*,-33,-44,52*,-1
COc1ccc(CN2CN3Cc4cc(F)ccc4C3CS2(=O)=O)cc1 (stereo not drawn),·,-18,·,·,·,1,·,·
COc1cccc(-n2cc(CN(C)Cc3nc(Cc4cccc(F)c4)no3)cn2)c1,-3,10,2,-3,16,5,·,·
CC[n+]1c(/C=C2/C=C(C)CC(C)C2)sc2ccccc21 (stereo not drawn),-15,-2,9,-3,19,10,·,·
COc1ccc(C)cc1NC(=O)c1ccc(NS(=O)(=O)c2cccc3cccnc23)cc1,17,-7,13,51*,17,14,85*,0
Cc1ccc(S(=O)(=O)Nc2ncnc3sc(C)c(C)c23)cc1,4,-22,6,-8,-9,2,·,·
CCOC(=O)c1c(C)[nH]c(C(=O)COC(=O)COc2ccccc2C=O)c1C,-9,21,0,14*,13,-8,0,0
CCC[C@H]1[C@@H](O)CC[C@@]23CCCN2C(=O)CCC[C@@H]13,·,·,·,·,·,-13,·,·
Cc1cccc(C)c1OCc1cc(C(=O)NC2CCC2)no1,-26,-22,-42,-2,-17,-10,·,·
FC(F)(F)c1cccc(/C=N/NC(=S)NC2CCCCC2)c1,-25,10,-2,90*,14,9,84*,2.5*
SMILES,SRC1 inh,SRC2 inh,NR5A2 inv ag,GalR3 antag,NCOA3 inh,COUP-TFII inh,GalR3 antag conf,CNG parental
CN1CCCC2(CCCN(Cc3nc(Cc4cccc(C(F)(F)F)c4)no3)C2)C1 (stereo not drawn),-10,3,5,-3,20,11,·,·
N/C(=N\NS(=O)(=O)c1ccc(Cl)cc1)c1ccccn1,-6,-4,11,14*,25,-2,0,0
CCOC(=O)Cn1nnnc1C(C(C)C)N(Cc1cccs1)Cc1cc2cc(C)ccc2[nH]c1=O (stereo not drawn),-7,-1,14,37*,-14,3,28*,1
COC(OC)c1ccnc(-c2ccc(OC(=O)c3cccs3)cc2)n1,-29,-14,-12,17*,1,-2,5,0
O=C(CSc1nc2ccccc2[nH]1)Nc1c(F)c(F)c(F)c(F)c1F,-2,6,6,16*,3,-5,7,-1
Nc1nnnn1/N=C\c1ccc(Cl)c([N+](=O)[O-])c1,17,-3,-3,18*,21,-12,14*,0
Cc1ccc2c(c1)C(CS(=O)(=O)NC1CCCC1)NC2 (stereo not drawn),·,-14,·,·,·,4,·,·
Cc1ccc2c(c1)C(=O)C(=O)N2CC(=O)Nc1ccccc1NC(=O)c1ccccn1,-7,-4,3,20*,4,5,5,1
O=C(NN=Cc1ccc(O)cc1)c1cc(-c2ccc(Cl)cc2)n[nH]1,·,2,·,·,·,-23,·,·
CCCCNC(=O)COC(=O)c1ccccc1F,-20,-8,-1,19*,18,-2,2,0
C[C@H]1[C@@H](OC(=O)Nc2ccccc2Cl)CC[C@@]23CCCN2C(=O)CCC[C@@H]13,·,·,·,·,·,4,·,·
O=C(CCC(=O)c1cccs1)OCC(=O)c1ccc(F)cc1,-11,-3,11,-3,5,-9,·,·
COc1ccc(N(C(=O)c2snc(C(N)=O)c2N)C(C(=O)NC2CCCC2)c2ccco2)cc1 (stereo not drawn),-12,-30,-17,18*,3,-8,0,0
COCCCNC(=O)c1cc2cc(Br)ccc2oc1=O,-14,-17,-5,34*,10,19,0,0
